Consider 16 molecules from PubChem BioAssay (EPA / NIEHS).

One may read the AC50 as the concentration at which the activity in the assay is half-maximal.

The nature of experiment [1]: ATG_GLI_CIS: Attagene CIS-FACTORIAL HepG2 Assay for human Zinc Finger Protein GLI1 (AID 2282945). The settings on record: HepG2, Attagene cis-factorial reporter mRNA, GLI element; actives raise or lower the signal. In short, it runs like this:
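Transiently transfected HepG2 cells report endogenous transcription factor activity via cis-element-driven reporter units. After 24 h compound exposure, reporter mRNA was measured by RT-PCR with capillary electrophoresis; bidirectional fitting against DMSO baseline.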

Experiment [2] addresses Bile acid receptor (Homo sapiens) (UniProt Q96RI1). The experiment can be described thus: ATG_IR1_CIS: Attagene CIS-FACTORIAL HepG2 Assay for human Nuclear Receptor Subfamily 1 Group H Member 4 (NR1H4), IR1 submotif (AID 2282946). The settings on record: IR1 reporter transcription, actives raise or lower the signal. Put shortly: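 Fluorescence of capillary-separated, HpaI-digested RT-PCR reporter products gave IR1-element mRNA induction in HepG2 cells 24 h after dosing. Endogenous transcription factors drove the cis-regulated reporters; activity was fitted bidirectionally against DMSO.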

The nature of experiment [3]: ATG_ISRE_CIS: Attagene CIS-FACTORIAL HepG2 Assay for human Interferon Regulatory Factor 1 (IRF1) binding to an Interferon-Stimulated Response Element (ISRE) (AID 2282948). As to conditions: HepG2 ISRE cis-reporter (Attagene), mRNA transcription readout; actives raise or lower the signal. Put shortly: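 Endogenous transcription factor activity read as reporter transcript abundance via RT-PCR and capillary electrophoresis. HepG2 cells transiently transfected, 24 h chemical exposure. Gain or loss fitted against DMSO baseline.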

Experiment [4] is described as follows: ATG_M_32_CIS: Attagene CIS-FACTORIAL HepG2 Assay for M32 Transcription Factor (Internal Marker) (AID 2282949).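 Further: background control marker of the multiplexed CIS panel rather than a real target.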 As to conditions: HepG2 Attagene cis-factorial M32 reporter, mRNA; actives raise or lower the signal. Put shortly:
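HepG2 transfectants (cis-regulated reporter transcription units) dosed 24 h. Reporter mRNA by RT-PCR plus CE, analysed as gain or loss relative to DMSO.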

Experiment [5] is described as follows: ATG_M_06_CIS: Attagene CIS-FACTORIAL HepG2 Assay for M06 Transcription Factor (Internal Marker) (AID 2282950). As to conditions: HepG2 Attagene CIS-FACTORIAL M06 internal marker reporter; actives raise or lower the signal. Put shortly: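 One of many multiplexed endpoints: HepG2 reporter mRNA after 24 h dosing, detected by RT-PCR and capillary electrophoresis fluorescence; gain or loss of signal analysed against DMSO.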

The target of experiment [6] is Hypoxia-inducible factor 1-alpha (Homo sapiens) (UniProt Q16665). Description: ATG_HIF1a_CIS: Attagene CIS-FACTORIAL HepG2 Assay for human Hypoxia Inducible Factor 1 (HIF1A) (AID 2282951). The settings on record: HepG2 Attagene cis-factorial HIF1a reporter transcription; actives raise or lower the signal. In short, it runs like this:
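Cis-element reporter constructs were transiently transfected into HepG2 cells, which were treated for 24 h; reporter RNA was reverse-transcribed, amplified, labelled and resolved by capillary electrophoresis.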

Experiment [7] addresses Hepatocyte nuclear factor 6 (Homo sapiens) (UniProt Q9UBC0). Description: ATG_HNF6_CIS: Attagene CIS-FACTORIAL HepG2 Assay for human Hepatocyte Nuclear Factor 6 (HNF6) (AID 2282952). The settings on record: HepG2 Attagene cis-factorial HNF6 reporter transcription; actives raise or lower the signal. Put shortly:
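First, HepG2 cells were transfected with the multiplexed cis reporter library and dosed with chemical for 24 h. Next, RNA was reverse-transcribed, PCR-amplified and fluorescently labelled. Finally, HpaI-digested fragments were read by capillary electrophoresis.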

The target in experiment [8] is Heat shock factor protein 1 (Homo sapiens) (UniProt Q00613). The experiment can be described thus: ATG_HSE_CIS: Attagene CIS-FACTORIAL HepG2 Assay for human Heat Shock Transcription Factor 1 (HSE) (AID 2282953). The settings on record: HepG2 HSE cis-reporter, Attagene RNA transcription; actives raise or lower the signal. Put shortly: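 Using HepG2 with transfected cis-driven reporter constructs, compound effects on endogenous factor activity are scored as reporter mRNA change at 24 h. Detection: RT-PCR, HpaI digestion, capillary electrophoresis; bidirectional fitting to DMSO.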
Heat shock factor protein 1 (Homo sapiens), sequence (Q00613 whole entry, looked up): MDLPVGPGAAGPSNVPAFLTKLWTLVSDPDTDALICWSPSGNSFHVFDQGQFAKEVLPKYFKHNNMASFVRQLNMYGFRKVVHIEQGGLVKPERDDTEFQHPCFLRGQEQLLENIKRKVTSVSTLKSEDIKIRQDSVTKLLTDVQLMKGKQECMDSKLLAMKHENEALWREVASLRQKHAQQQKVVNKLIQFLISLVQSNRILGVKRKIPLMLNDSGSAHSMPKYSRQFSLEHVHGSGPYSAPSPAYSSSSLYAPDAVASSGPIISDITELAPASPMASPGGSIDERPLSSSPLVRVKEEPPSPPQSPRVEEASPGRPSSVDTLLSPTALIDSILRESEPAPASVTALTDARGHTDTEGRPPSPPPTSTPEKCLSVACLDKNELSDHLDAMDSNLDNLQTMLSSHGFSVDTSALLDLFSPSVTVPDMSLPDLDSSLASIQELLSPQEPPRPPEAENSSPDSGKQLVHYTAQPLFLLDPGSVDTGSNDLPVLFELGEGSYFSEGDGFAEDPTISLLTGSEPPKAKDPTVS

Experiment [9] is described as follows: ATG_MRE_CIS: Attagene CIS-FACTORIAL HepG2 Assay for human Metal Responsive Element (MRE) (AID 2282954). The settings on record: HepG2 MRE cis-reporter transcription, Attagene multiplex; actives raise or lower the signal. In short, it runs like this: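 Measured here is mRNA induction from an MRE cis-element reporter in HepG2 after 24 h, quantified by fluorescence of labelled RT-PCR products on capillary electrophoresis; gain- and loss-of-signal fits use DMSO as baseline.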

The nature of experiment [10]: ATG_GRE_CIS: Attagene CIS-FACTORIAL HepG2 Assay for human Glucocorticoid Response Elements (GRE) (AID 2282947). The settings on record: HepG2 GRE cis-reporter, Attagene multiplex mRNA; actives raise or lower the signal. Put shortly:
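Fluorescence intensity of reporter-specific cDNA fragments, separated by capillary electrophoresis, provides the signal. Constructs carry cis-regulating promoters in transiently transfected HepG2 liver cells; 24 h incubation; fitting is bidirectional against DMSO.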

Molecules are shown by their SMILES. Values joined by “and” are separate entries in the source; they are usually repeats but may differ in a detail not shown here. Equal values may be shown once. More than one record can exist for a structure, and the calls need not agree. Active and inactive are the calls of the source. How the source made its calls: active means hit-call score of the fitted dose curve at least 0.9, where 1 is the maximum; inactive means score below 0.9.

Hepatocyte nuclear factor 6 (Homo sapiens), sequence (Q9UBC0 whole entry, looked up, the tested form may be a part): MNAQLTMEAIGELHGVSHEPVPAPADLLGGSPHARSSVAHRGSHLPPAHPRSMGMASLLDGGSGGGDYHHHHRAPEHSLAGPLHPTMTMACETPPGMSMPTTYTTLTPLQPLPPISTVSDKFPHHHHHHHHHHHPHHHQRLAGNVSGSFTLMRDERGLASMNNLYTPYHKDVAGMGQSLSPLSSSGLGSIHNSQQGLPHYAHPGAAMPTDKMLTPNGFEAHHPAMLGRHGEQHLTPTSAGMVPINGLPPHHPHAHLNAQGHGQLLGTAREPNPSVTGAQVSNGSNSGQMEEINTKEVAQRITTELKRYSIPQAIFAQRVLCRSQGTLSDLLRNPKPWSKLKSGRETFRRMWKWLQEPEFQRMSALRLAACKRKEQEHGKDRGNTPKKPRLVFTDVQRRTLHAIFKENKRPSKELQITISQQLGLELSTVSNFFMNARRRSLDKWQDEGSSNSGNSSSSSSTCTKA
Bile acid receptor (Homo sapiens), sequence (Q96RI1 whole entry, looked up): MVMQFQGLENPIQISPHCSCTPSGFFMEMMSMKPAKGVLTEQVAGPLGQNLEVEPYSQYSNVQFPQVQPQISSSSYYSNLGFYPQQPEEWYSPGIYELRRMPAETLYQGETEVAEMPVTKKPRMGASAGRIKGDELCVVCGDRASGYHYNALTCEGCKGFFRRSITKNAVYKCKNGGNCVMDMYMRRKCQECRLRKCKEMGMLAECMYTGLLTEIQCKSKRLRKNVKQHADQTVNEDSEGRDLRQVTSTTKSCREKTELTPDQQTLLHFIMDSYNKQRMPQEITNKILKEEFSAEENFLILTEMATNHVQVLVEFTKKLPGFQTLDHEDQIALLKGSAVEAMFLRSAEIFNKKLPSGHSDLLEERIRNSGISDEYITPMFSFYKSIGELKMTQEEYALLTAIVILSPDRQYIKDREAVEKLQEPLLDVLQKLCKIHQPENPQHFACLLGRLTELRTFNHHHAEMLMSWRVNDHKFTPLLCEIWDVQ
Hypoxia-inducible factor 1-alpha (Homo sapiens), sequence (Q16665 whole entry, looked up): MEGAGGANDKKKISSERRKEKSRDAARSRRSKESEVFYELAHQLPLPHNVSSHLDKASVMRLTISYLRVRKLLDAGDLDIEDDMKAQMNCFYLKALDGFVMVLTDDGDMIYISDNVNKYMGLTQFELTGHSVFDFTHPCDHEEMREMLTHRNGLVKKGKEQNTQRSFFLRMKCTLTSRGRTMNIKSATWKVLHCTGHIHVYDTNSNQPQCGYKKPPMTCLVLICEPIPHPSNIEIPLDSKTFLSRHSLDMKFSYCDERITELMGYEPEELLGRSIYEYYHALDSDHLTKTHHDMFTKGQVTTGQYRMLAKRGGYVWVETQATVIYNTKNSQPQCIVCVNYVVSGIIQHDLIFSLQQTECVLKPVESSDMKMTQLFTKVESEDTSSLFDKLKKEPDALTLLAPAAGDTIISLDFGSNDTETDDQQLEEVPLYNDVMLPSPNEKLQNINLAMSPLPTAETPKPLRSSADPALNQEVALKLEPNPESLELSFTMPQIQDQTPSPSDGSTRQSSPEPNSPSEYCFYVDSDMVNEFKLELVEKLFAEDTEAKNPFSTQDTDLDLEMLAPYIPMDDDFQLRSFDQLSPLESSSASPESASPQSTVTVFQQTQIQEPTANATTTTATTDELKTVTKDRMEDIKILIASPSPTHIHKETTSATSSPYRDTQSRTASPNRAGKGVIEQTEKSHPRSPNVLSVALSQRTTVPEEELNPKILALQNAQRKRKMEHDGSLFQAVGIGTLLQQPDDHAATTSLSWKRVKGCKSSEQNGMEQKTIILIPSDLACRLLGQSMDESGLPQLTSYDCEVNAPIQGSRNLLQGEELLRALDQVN

Regarding `c1ccc2cc3c(ccc4ccccc43)cc2c1`, the call in experiment [1], in [2], in experiment [3], in experiment [4], in experiment [5] and in [6] was inactive. The outcome in experiment [7], in [8] and in experiment [9] was inactive. The AC50 in experiment [2] was 621 nM (active) and 25.4 µM (active) and 1.92 µM (active); in experiment [6], 3.05 µM (active) and 2.3 µM (active); in [8] it was 120 µM (active).
`OCCC(F)(F)C(F)(F)C(F)(F)C(F)(F)C(F)(F)C(F)(F)C(F)(F)C(F)(F)F`: the AC50 in [1] is 59.2 µM (active); in experiment [3], 150 µM (active); in experiment [7], 171 µM (active); in experiment [8], 55.7 µM (active) and 234 µM (active); in experiment [9], 47.3 µM (active) and 150 µM (active). In addition, the molecule was called inactive in experiment [1], in experiment [3], in experiment [4], in experiment [5], in experiment [6] and in experiment [7].
As to `CCCCCCC(=O)O`, the result in experiment [1], in [2], in [10], in [3], in [4] and in [5] was inactive. For the same molecule, the result in experiment [6], in experiment [7], in experiment [8] and in experiment [9] was inactive.
Turning to `O=c1c(-c2ccc(O)cc2)coc2cc(O)ccc12`, the molecule was classed as inactive in [1], in experiment [2], in experiment [10], in [3], in experiment [4] and in experiment [5]. For the same molecule, the molecule was classed as inactive in experiment [7], in experiment [8] and in experiment [9]. Besides, the AC50 in [2] is 52.6 µM (active) and 100 µM (active).
`CCCCCCCCCCCCN1CCCC1=O`: the outcome in experiment [1], in experiment [2], in [10], in experiment [3], in experiment [4] and in experiment [5] was inactive. Also, the result in experiment [6], in experiment [7], in [8] and in experiment [9] was inactive.
As to `C=C(C)C(=O)OCCC(F)(F)C(F)(F)C(F)(F)C(F)(F)C(F)(F)C(F)(F)F`, the outcome in [1], in [2], in [10], in experiment [3], in [4] and in experiment [5] was inactive. The result in experiment [6], in experiment [7], in experiment [8] and in experiment [9] was inactive.
Consider `CN1CCN(c2ccccc2/C=C2\SCCN(c3ccc(Cl)c(Cl)c3)C2=O)CC1`, for which the molecule was classed as inactive in [1], in experiment [2], in experiment [10], in [3], in experiment [4] and in experiment [5]. In addition, the outcome in [6], in [7], in experiment [8] and in [9] was inactive.
`CCC(=C(c1ccc(O)cc1)c1ccc(OCCN(C)C)cc1)c1ccccc1`: the AC50 in experiment [1] was 11.2 µM (active); in experiment [2] it was 1.45 µM (active); in experiment [10] it was 13.1 µM (active); in experiment [3] it was 9.63 µM (active); in experiment [5], 11.7 µM (active); in [6] it was 4.12 µM (active). Further, the AC50 in experiment [7] was 11.1 µM (active); in experiment [8], 12.1 µM (active) and 12.3 µM (active); in experiment [9] it was 7.1 µM (active) and 9.34 µM (active). For the same molecule, the molecule was classed as inactive in [1], in experiment [2], in experiment [10], in experiment [3], in experiment [4] and in experiment [5]. For the same molecule, the molecule was classed as inactive in experiment [6], in experiment [7], in experiment [8] and in [9].
With `CC(C)(C)c1cc(C(C)(C)C)c(O)c(C(C)(C)C)c1`, the molecule was called inactive in experiment [1], in experiment [10], in [3], in [4], in experiment [5] and in experiment [6]. Moreover, the result in [7] and in [8] was inactive. The AC50 in [2] is 698 nM (active) and 2.29 µM (active); in experiment [3], 138 µM (active); in [6] it was 100 µM (active); in experiment [9], 100 µM (active) and 36.8 µM (active).
Take `Oc1cccc(O)c1`: the outcome in [1], in experiment [2], in [10], in experiment [3], in [4] and in experiment [5] was inactive. Further, the molecule was classed as inactive in [6], in [7], in [8] and in experiment [9].
Consider `CC(C)(C)c1cccc(C(C)(C)C)c1O`, for which the molecule was called inactive in experiment [1], in experiment [2], in experiment [10], in [4], in [5] and in [7]. Further, in [8], the molecule was called inactive. Besides, the results for the AC50 in [3], in experiment [6] and in experiment [9] were 162 µM (active), 173 µM (active) and 158 µM (active), respectively.
Turning to `CC[C@H](C)[C@@H](C(=O)O)n1sc2ccccc2c1=O`, the result in [1], in experiment [2], in experiment [10], in experiment [3], in experiment [4] and in experiment [5] was inactive. The result in experiment [6], in experiment [7], in [8] and in experiment [9] was inactive.
As for `FC(F)(I)C(F)(F)C(F)(F)C(F)(F)C(F)(F)C(F)(F)I`, the molecule was called inactive in [1], in experiment [2], in experiment [3], in experiment [4], in experiment [5] and in experiment [6]. In addition, the molecule was called inactive in experiment [7], in [8] and in experiment [9]. Also, the AC50 in experiment [10] was 18.1 µM (active).
As to `COC(=O)CCCCC(=O)OC`, the molecule was called inactive in [1], in [2], in experiment [10], in [3], in experiment [4] and in [5]. Besides, the molecule was classed as inactive in [6], in experiment [7], in experiment [8] and in experiment [9].
With `CC(C)CCCCCCOC(=O)CCCCC(=O)OCCCCCCC(C)C`, the molecule was classed as inactive in experiment [1], in [2], in [10], in [3], in experiment [4] and in [5]. The result in experiment [6], in experiment [7], in [8] and in experiment [9] was inactive.
As to `CCCCCCCCCCCCCC[N+](C)(C)C`, the result in experiment [1], in experiment [2], in experiment [10], in experiment [3], in experiment [4] and in experiment [5] was inactive. The result in experiment [6], in experiment [7], in experiment [8] and in [9] was inactive. In addition, the AC50 in experiment [2] was 9.85 µM (active); in experiment [9], 8.9 µM (active).
